The molecules below were run against Torsin-1A-interacting protein 1 (Homo sapiens) (UniProt Q5JTV8) (assay: LAP1 binders from COS7 cell lysate, primary screen, small-molecule microarray, 635/667 nm fluorescence (AID 1116)). Conditions: COS7-hLAP1 lysate binding, 635 nm fluorescence, higher = more signal.
Torsin-1A-interacting protein 1 (Homo sapiens), sequence (Q5JTV8 whole entry, looked up): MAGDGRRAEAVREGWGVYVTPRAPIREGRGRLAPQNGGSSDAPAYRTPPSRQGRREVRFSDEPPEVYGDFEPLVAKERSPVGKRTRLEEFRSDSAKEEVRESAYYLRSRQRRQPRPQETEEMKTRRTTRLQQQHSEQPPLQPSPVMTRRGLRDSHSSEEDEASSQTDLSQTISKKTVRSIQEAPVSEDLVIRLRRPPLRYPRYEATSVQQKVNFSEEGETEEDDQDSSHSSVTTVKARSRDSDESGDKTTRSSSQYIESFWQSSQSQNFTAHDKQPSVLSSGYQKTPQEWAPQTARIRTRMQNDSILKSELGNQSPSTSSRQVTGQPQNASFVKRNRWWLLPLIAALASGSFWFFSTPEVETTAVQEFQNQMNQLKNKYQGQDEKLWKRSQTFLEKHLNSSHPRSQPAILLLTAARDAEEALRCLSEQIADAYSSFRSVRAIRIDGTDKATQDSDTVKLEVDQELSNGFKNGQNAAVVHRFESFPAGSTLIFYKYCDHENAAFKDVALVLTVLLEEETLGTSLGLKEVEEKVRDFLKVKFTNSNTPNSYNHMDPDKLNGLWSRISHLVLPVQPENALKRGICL

With `[N-]=[N+]=Nc1ccccc1C[C@]1(C(=O)O)N=C(c2ccc(OCCCO)cc2)O[C@H]1c1ccccc1` as the molecule, how does the composite z-score read?
Its composite z-score is 0.764.

Which composite z-score does the source give for `CN1C(=O)[C@@]2(Cc3ccccc3)N=C(c3ccc(OCCCO)cc3)O[C@H]2c2ccccc21` here?
The composite z-score was 0.344.

With `NC(=O)[C@@H]1[C@H]2C(=O)O[C@H](c3ccccc3)[C@H](c3ccccc3)N2[C@H](c2ccc(OCCO)cc2)[C@@]12C(=O)Nc1ccc(C#CCCO)cc12` as the molecule, how does the composite z-score read?
The composite z-score was 0.628.

How did the composite z-score turn out when `Cc1ccc(S[C@]2(C(=O)NC(C)C)CC(=O)N(Cc3ccccc3Cl)[C@@H]2c2ccc(CO)cc2)cc1` was run?
Its composite z-score is 0.98.

Which composite z-score does the source give for `CC(C)=CCCC(C)=CC(O)C1C=CC2C(=O)N(c3ccccc3)C(=O)C2N1Nc1ccccc1F` (stereo not drawn) here?
Its composite z-score is 2.19.

For `COc1cc2c(cc1OC)CN(C(=O)[C@@H]1[C@H]3C(=O)O[C@H](c4ccccc4)[C@H](c4ccccc4)N3[C@H](c3ccc(O)cc3)[C@@]13C(=O)Nc1ccc(C#CCCO)cc13)CC2`, which composite z-score is on record?
The composite z-score was 0.678.

Which composite z-score does the source give for `COc1cc(NN2C(C(O)C3CCCCC3)C=CC3C(=O)N(C)C(=O)C32)cc(OC)c1OC` (stereo not drawn) here?
The composite z-score was 1.32.

How did the composite z-score turn out when `CC(C)C(CO)N1C(=O)[C@@H]2[C@H]3C(=O)OCC=C[C@H]3OC23C=CCN(C(C)(C)C)C(=O)[C@@H]13` (stereo partly drawn) was run?
The composite z-score was -0.809.

For `COC(=O)[C@@]1(Cc2ccc(OC)cc2)[C@H]2c3cc(C(=O)N4CCCC4)n(Cc4ccc(S(C)(=O)=O)cc4)c3C[C@H]2CN1C(=O)c1ccccc1`, which composite z-score is on record?
The composite z-score was 1.05.

`CCCNC(=O)[C@@]1(Sc2ccc(C)cc2)CC(=O)N(C2CCCCC2)[C@@H]1c1ccc(CO)cc1I` was tested. Which composite z-score did it give?
The composite z-score was 0.982.

For `CO[C@H]1O[C@H](CO)[C@@H](OC(=O)Nc2ccc(C#N)cc2)[C@@H]2OC(=O)[C@H](Cc3cccc(Br)c3)C/C=C/C[C@@H](Cc3cccc(Br)c3)C(=O)O[C@@H]12`, which composite z-score is on record?
The composite z-score was 0.318.

For `COCCOC(=O)N1C(=O)[C@@]2(c3cc(C#CC4(O)CCCCCC4)ccc31)[C@H](C(=O)N1CCN(c3ncccn3)CC1)[C@H]1C(=O)O[C@H](c3ccccc3)[C@H](c3ccccc3)N1[C@@H]2c1ccccc1OCCO`, which composite z-score is on record?
Its composite z-score is 0.334.

For `CCCC=C(CCC)[C@@H](NC(=O)CCc1ccccc1)c1ccc(C(F)(F)F)cc1`, which composite z-score is on record?
Its composite z-score is 1.11.

With `CC(C)[C@H]1NC(=O)[C@@]23C(=O)N[C@@H](Cc4ccccc4)C2[C@H](C)[C@@]2(C)O[C@H]2C3/C=C/CCC/C=C/CNC(=O)[C@H](Cc2ccccc2)NC1=O` (stereo partly drawn) as the molecule, how does the composite z-score read?
Its composite z-score is -0.148.

Which composite z-score does the source give for `CCCCNC(=O)c1ccc(C#C[Si](C(C)C)(C(C)C)C(C)C)c(OC(C)=O)c1` here?
The composite z-score was 0.15.

For `C=C(/C(=C/C[C@H](OC(=O)c1ccncc1)c1ccccc1OCCO)c1cnc2ccccc2c1)C(C)C`, which composite z-score is on record?
Its composite z-score is 0.358.

For `COc1cc(NN2C(C(O)c3cc(OC)c(OC)c(OC)c3)C=CC3C(=O)N(c4ccccc4)C(=O)C32)cc(OC)c1OC` (stereo not drawn), which composite z-score is on record?
The composite z-score was 1.56.

For `COC(=O)[C@@]1(Cc2ccccc2)[C@H]2c3cc(C(=O)N4CCCC4)n(CCSCCO)c3C[C@H]2CN1C(=O)c1ccccc1`, which composite z-score is on record?
Its composite z-score is 2.04.

`COCCOC(=O)N1C(=O)[C@@]2(c3cc(C#Cc4ccc(OC)cc4)ccc31)[C@H](c1ccc(OCCO)cc1)N1[C@H](c3ccccc3)[C@H](c3ccccc3)OC(=O)[C@H]1[C@@H]2C(=O)Nc1nc2ccccc2s1` was tested. Which composite z-score did it give?
Its composite z-score is 0.699.

Which composite z-score does the source give for `COCCOC(=O)N1C(=O)[C@@]2(c3cc(C#CCC(C(=O)OC)C(=O)OC)ccc31)[C@H](c1ccc(O)cc1)N1[C@H](c3ccccc3)[C@H](c3ccccc3)OC(=O)[C@H]1[C@@H]2C(=O)NC[C@H](O)c1ccccc1` here?
The composite z-score was 1.06.

For `CCCCCCCCCCC(O)C1C=CC2C(=O)N(c3ccccc3)C(=O)C2N1Nc1ccccc1F` (stereo not drawn), which composite z-score is on record?
The composite z-score was 0.0092.

`COc1ccc(C(O)C2C=CC3C(=O)N(c4ccccc4)C(=O)C3N2Nc2ccc(C(C)C)cc2)c2ccccc12` (stereo not drawn) was tested. Which composite z-score did it give?
Its composite z-score is 0.865.

Which composite z-score does the source give for `O=C1C2C=CC(C(O)c3cc(C(F)(F)F)cc(C(F)(F)F)c3)N(Nc3ccccc3F)C2C(=O)N1c1ccccc1` (stereo not drawn) here?
The composite z-score was 0.985.

With `C=C(CCCC)C(=O)CC[C@@H](OC(=O)c1cccnc1)c1ccc(OCCO)cc1` as the molecule, how does the composite z-score read?
Its composite z-score is 0.903.

For `C=C(/C(=C/C[C@@H](OC(=O)c1ccncc1)c1cccc(OCCO)c1)c1cnc2ccccc2c1)C(C)C`, which composite z-score is on record?
Its composite z-score is 1.37.

For `CC(C)CNC(=O)[C@@]1(c2ccc([N+](=O)[O-])cc2)CC(=O)N(C2CCCCC2)[C@@H]1c1ccc(CO)cc1`, which composite z-score is on record?
The composite z-score was 2.

`C[C@]1(C(=O)O)c2ccccc2C(=O)N(Cc2ccc(OC(F)(F)F)cc2)[C@H]1c1ccc(CO)cc1` was tested. Which composite z-score did it give?
Its composite z-score is 0.703.

For `C=C(COC)C(=O)CC[C@H](OC(=O)c1cccnc1)c1ccc(CO)o1`, which composite z-score is on record?
The composite z-score was 0.659.

Reference: PubChem BioAssay
